Assay outcomes from PubChem.
ssDAF-12 act: S. stercoralis DAF-12 activation, primary screen | HEK293 ssDAF-12/GRIP1 lit1-tk-luc reporter, luminescence; % of 3 µM dafachronic acid response | activation, % at 6.8 µM | 1% of 370,000 active | AID 652126;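 active = activation above the mean over all tested compounds plus 3 SD, cut at about 0.9% in these data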;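 also: 0% = DMSO-only wells and 100% = 3 µM delta7-dafachronic acid wells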
DAX1 inh-1: DAX1 (NR0B1) inhibition, primary screen. HEK293T StAR-luciferase reporter, SF-1/DAX-1 repression relief. inhibition, % at 6.8 µM. 1.1% of 370,000 active. AID 652010;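 active = inhibition above the mean over all tested compounds plus 3 SD, cut at about 3.6% in these data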;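 also: 0% = DAX-1 cells with DMSO and 100% = cells lacking DAX-1 with DMSO; higher inhibition means more luminescence from relief of DAX-1 repression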
hgDAF-12 ag: hgDAF-12 agonism, primary luciferase screen; activation, % at 6.8 µM; HEK293 GAL4-hgDAF12 UAS-luciferase reporter, agonist luminescence; normalized to butyrate control; 1.8% of 370,000 active; AID 687014;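 active = activation above a cutoff set at the mean of all screened compounds plus 3 SD, cut at about 10% in these data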;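 also: 0% = DMSO wells and 100% = sodium butyrate wells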
hcDAF12 agonist: activates DAF-12 receptor from parasite H. contortus; HEK293 hcDAF-12 lit1-tk-luc reporter, luminescence; 0% DMSO, 100% Δ7-dafachronic acid; activation, % at 6.8 µM; 1.4% of 370,000 active; AID 652067;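 active = activation above the mean of all tested compounds plus 3 SD, cut at about 5.5% in these data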;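 also: 100% = response to 3 µM Δ7-dafachronic acid high control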
DAX1 inh-2: NR0B1 (DAX1) inhibition; P51843; HEK293 Gal4-DAX1 luciferase reporter, luminescence; inhibition, % at 6.75 µM; 0.99% of 340,000 active;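 active = inhibition above the mean over all tested compounds plus 3 SD, cut at about 4.2% in these data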;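 also: 0% = DAX1-transfected cells with DMSO and 100% = empty-vector control cells with DMSO; inhibition shows as a rise in luminescence from relieved DAX1 repression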
SMARCA2 act: increases SMARCA2 function in MMTV reporter cells; 1% of 370,000 active; activation, % at 9.1 µM; AID 652017; MG213 cells, MMTV-luciferase reporter, dexamethasone, overnight; in the data active = activation above about 7.8%;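 also: 0% = vehicle wells and 100% = reference activator wells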
LXRb hcDAF ctr: activates human LXR-beta, counter-screen for hcDAF-12 agonists; HEK293 Gal4-LXR tk-luc reporter, luminescence, 24 h; normalized: DMSO 0%, positive control 100%; 3,400 tested, under 10 active; activation, % at 6.8 µM; shares compounds with hcDAF12 agonist;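 active = mean percent activation of the reporter above a cutoff set as the average over tested compounds plus their standard deviation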
Target sequence (P55055 whole entry, looked up, the tested form may be a part): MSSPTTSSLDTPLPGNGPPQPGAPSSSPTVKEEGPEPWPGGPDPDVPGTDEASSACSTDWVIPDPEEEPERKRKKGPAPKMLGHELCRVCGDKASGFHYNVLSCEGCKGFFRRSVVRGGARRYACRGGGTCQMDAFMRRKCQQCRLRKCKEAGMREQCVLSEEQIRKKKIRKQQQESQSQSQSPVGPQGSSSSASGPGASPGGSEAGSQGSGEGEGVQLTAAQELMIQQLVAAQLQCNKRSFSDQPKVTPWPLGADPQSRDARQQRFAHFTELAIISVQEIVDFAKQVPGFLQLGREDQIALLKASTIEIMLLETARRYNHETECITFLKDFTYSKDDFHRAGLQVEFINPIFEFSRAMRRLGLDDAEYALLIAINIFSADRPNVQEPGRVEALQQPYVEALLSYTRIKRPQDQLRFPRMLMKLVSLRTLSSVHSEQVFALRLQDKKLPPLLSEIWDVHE
hcDAF12 conf: hcDAF-12 agonism, confirmation assay; activation, % at 6.8 µM; HEK293 hcDAF-12 lit1-tk-luc reporter, luminescence; % of Δ7-dafachronic acid response; AID 743032; 61% of 3,400 active; shares compounds with hcDAF12 agonist;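 active = mean activation across triplicate tests above the threshold derived from the earlier primary screen, cut at about 5.5% in these data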;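 also: 0% = DMSO only wells and 100% = 3 µM Δ7-dafachronic acid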
An asterisk follows results filed as active. Shown are actives, neighbours in structure and some others; about 4.8% of the full set was active somewhere.

CCOC1=C2CN(S(=O)(=O)c3ccc(C)cc3)[C@H](c3ccc(CC)cc3)C[C@@H]2N(S(=O)(=O)c2ccc(C)cc2)[C@H](c2ccccc2)C1 was read as ssDAF-12 act -0.6, DAX1 inh-1 -0.4, hgDAF-12 ag 1.7, hcDAF12 agonist -0.4 and SMARCA2 act -2.0.
`O=C(Cn1nnc(-c2ccccc2)n1)Nc1ccc2c(c1)OCO2` gave ssDAF-12 act -1.3, DAX1 inh-1 1.3, hgDAF-12 ag 1.0, hcDAF12 agonist 0.6, DAX1 inh-2 -0.1 and SMARCA2 act 2.3.
Screening Nn1c(-c2cccs2)nc2sc3c(c2c1=O)CCCC3 returned ssDAF-12 act 2.0*, DAX1 inh-1 1.2, hgDAF-12 ag 12.4*, hcDAF12 agonist 21.2*, DAX1 inh-2 4.0, SMARCA2 act 0.2, LXRb hcDAF ctr 1.4 and hcDAF12 conf 11.4*.
Screening COc1ccc2c(c1)[nH]c1c(Cl)ncnc12 returned ssDAF-12 act -2.2, DAX1 inh-1 -0.5, hgDAF-12 ag 0.4, hcDAF12 agonist -1.5, DAX1 inh-2 0.1 and SMARCA2 act 1.1.
`COc1ccc(Cl)cc1NC(=O)N1CCN(CCc2ccccc2)CC1` gave ssDAF-12 act -1.7, DAX1 inh-1 0.1, hgDAF-12 ag 0.2, hcDAF12 agonist -2.0, DAX1 inh-2 1.3 and SMARCA2 act -1.3.
For COC(=O)C1=CN(c2ccc(OC)cc2)C(N)=C(C#N)C1c1cccc2ccccc12 (stereo not given) the results were ssDAF-12 act -0.8, DAX1 inh-1 0.2, hgDAF-12 ag -4.1, hcDAF12 agonist 0.3 and SMARCA2 act 1.6.
For O=C(NCc1cc2ccccc2[nH]1)C1CCC(=O)N(CCCN2CCCC2=O)C1 (stereo not given) the results were ssDAF-12 act 0.4, DAX1 inh-1 0.4, hgDAF-12 ag 2.5, hcDAF12 agonist 6.9*, DAX1 inh-2 1.6, SMARCA2 act 0.6, LXRb hcDAF ctr -0.2 and hcDAF12 conf 5.2.
Screening Cc1ccc(-n2c(Cc3cccn3C)nnc2SCC(=O)NCc2ccco2)cc1 returned ssDAF-12 act -1.3, DAX1 inh-1 0.9, hgDAF-12 ag 1.8, hcDAF12 agonist -1.4, DAX1 inh-2 -0.7 and SMARCA2 act 0.1.
COc1ccc(-c2cnc3c(NC(C)=O)cc(-c4cccc(C(=O)NCCN(C)C)c4)cn23)cc1OC was read as ssDAF-12 act -1.5, DAX1 inh-1 0.0, hgDAF-12 ag 0.2, hcDAF12 agonist -1.7 and SMARCA2 act 4.1.
NNC(=O)c1oc2nc(-c3ccccc3)cc(-c3ccccc3)c2c1N was read as ssDAF-12 act -1.4, DAX1 inh-1 -0.7, hgDAF-12 ag 0.7, hcDAF12 agonist -0.8, DAX1 inh-2 0.9 and SMARCA2 act -1.1.
`c1ccc(-c2csc(-n3cccn3)n2)cc1` gave ssDAF-12 act -1.0, DAX1 inh-1 0.6, hgDAF-12 ag -2.5, hcDAF12 agonist 0.3, DAX1 inh-2 -0.4 and SMARCA2 act 0.9.
O=C(Nc1ccccn1)c1onc2c1CCCC2 was read as ssDAF-12 act -0.1, DAX1 inh-1 2.1, hgDAF-12 ag 6.4, hcDAF12 agonist 8.0*, DAX1 inh-2 -3.4, SMARCA2 act 5.4, LXRb hcDAF ctr 0.5 and hcDAF12 conf 5.8*.
Oc1[nH]c2ccccc2c1C=Nc1ccc2c(c1)OCCO2 was read as ssDAF-12 act 0.7, DAX1 inh-1 3.5, hgDAF-12 ag 12.6*, hcDAF12 agonist 8.4*, DAX1 inh-2 1.6, SMARCA2 act 4.6, LXRb hcDAF ctr 1.2 and hcDAF12 conf 6.9*.
`O=C(OCc1cc([N+](=O)[O-])cc2c1OCOC2)c1ccc2ccccc2n1` gave ssDAF-12 act -1.7, DAX1 inh-1 0.2, hgDAF-12 ag 2.4, hcDAF12 agonist 0.8, DAX1 inh-2 -0.3 and SMARCA2 act -1.9.
For Cc1ccc(-n2nc3c(c2NC(=O)c2cccs2)CS(=O)(=O)C3)cc1C the results were ssDAF-12 act -0.8, DAX1 inh-1 0.4, hgDAF-12 ag -1.5, hcDAF12 agonist 0.0, DAX1 inh-2 0.6 and SMARCA2 act -0.9.
